# Source: PMC11006913
# Numbering of substitutions follows the chain as printed.
# Assays:
# Assay in all cases: PBM; 200 nM protein, PBS
# Conditions in all cases: dsDNA, one strand shown
# HOXB4 [1] = target: HOXB4 (Homo sapiens, UniProt P17483 148-234)
# VENTX [2] = target: T1, VENTX (Homo sapiens, UniProt O95231 78-163, R121Q)
# T1 sequence: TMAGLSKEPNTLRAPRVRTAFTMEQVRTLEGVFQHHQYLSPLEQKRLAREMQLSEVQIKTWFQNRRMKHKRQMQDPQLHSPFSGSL
# HOXA4 [3] = target: HOXA4 (Homo sapiens, UniProt Q00056 201-287, W262R)
# VENTX [4] = target: T2, VENTX (Homo sapiens, UniProt O95231 78-163)
# T2 sequence: T1 sequence with Q44R
# VENTX [5] = target: T3, VENTX (Homo sapiens, UniProt O95231 78-163, Y115F)
# T3 sequence: T1 sequence with Y38F, Q44R
# HOXA2 [6] = target: HOXA2 (Homo sapiens, UniProt O43364 129-215, R185T)
# HOXA4 [7] = target: HOXA4 (Homo sapiens, UniProt Q00056 201-287, R217L)
# HOXB4 [8] = target: HOXB4 (Homo sapiens, UniProt P17483 148-234, V174I)
# HOXA2 [9] = target: HOXA2 (Homo sapiens, UniProt O43364 129-215, R185K)
# HOXA4 [10] = target: HOXA4 (Homo sapiens, UniProt Q00056 201-287)
# VAX1 [11] = target: VAX1 (Homo sapiens, UniProt Q5SQQ9 86-172)
# VAX1 [12] = target: VAX1 (Homo sapiens, UniProt Q5SQQ9 86-172, T142I)
# HOXA2 [13] = target: HOXA2 (Homo sapiens, UniProt O43364 129-215, Y150S)
# HOXA4 [14] = target: HOXA4 (Homo sapiens, UniProt Q00056 201-287, W262F)
# HOXA2 [15] = target: HOXA2 (Homo sapiens, UniProt O43364 129-215)
# VAX1 [16] = target: VAX1 (Homo sapiens, UniProt Q5SQQ9 86-172, K157R)
# HOXB9 [17] = target: HOXB9 (Homo sapiens, UniProt P17482 171-250, T197M)
# HOXC9 [18] = target: HOXC9 (Homo sapiens, UniProt P31274 178-260, K195R)
# HOXA7 [19] = target: HOXA7 (Homo sapiens, UniProt P31268 116-202)
# HOXC10 [20] = target: HOXC10 (Homo sapiens, UniProt Q9NYD6 254-340)
# HOXB6 [21] = target: HOXB6 (Homo sapiens, UniProt P17509 132-218, K202E)
# HOXB9 [22] = target: HOXB9 (Homo sapiens, UniProt P17482 171-250)
# HOXC9 [23] = target: HOXC9 (Homo sapiens, UniProt P31274 178-260)
# HOXD13 [24] = target: HOXD13 (Homo sapiens, UniProt P35453 263-343, T313R)
# HOXC9 [25] = target: HOXC9 (Homo sapiens, UniProt P31274 178-260, R193K)
# HOXD13 [26] = target: HOXD13 (Homo sapiens, UniProt P35453 263-343)
# HOXC10 [27] = target: HOXC10 (Homo sapiens, UniProt Q9NYD6 254-340, K271E)
# HOXD13 [28] = target: HOXD13 (Homo sapiens, UniProt P35453 263-343, T313A)
# HOXB9 [29] = target: HOXB9 (Homo sapiens, UniProt P17482 171-250, R186Q)
# HOXC9 [30] = target: HOXC9 (Homo sapiens, UniProt P31274 178-260, R222W)
# HOXA7 [31] = target: HOXA7 (Homo sapiens, UniProt P31268 116-202, W177C)
# HOXB6 [32] = target: HOXB6 (Homo sapiens, UniProt P17509 132-218)
# Chain of HOXB6 (Homo sapiens, UniProt P17509 132-218) (P17509 132-218): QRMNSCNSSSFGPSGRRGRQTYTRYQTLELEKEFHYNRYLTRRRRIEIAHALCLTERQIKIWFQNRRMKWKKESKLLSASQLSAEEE
# Chain of HOXA4 (Homo sapiens, UniProt Q00056 201-287, W262R) (Q00056 201-287 W262R): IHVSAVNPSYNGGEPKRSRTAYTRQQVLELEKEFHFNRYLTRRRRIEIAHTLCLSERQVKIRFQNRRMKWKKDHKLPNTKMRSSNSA
# Chain of VAX1 (Homo sapiens, UniProt Q5SQQ9 86-172) (Q5SQQ9 86-172): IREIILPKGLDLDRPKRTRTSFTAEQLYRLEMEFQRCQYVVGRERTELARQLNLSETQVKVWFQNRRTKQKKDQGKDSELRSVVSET
# Chain of HOXA4 (Homo sapiens, UniProt Q00056 201-287, W262F) (Q00056 201-287 W262F): as the sequence (Q00056 201-287 W262R) above, with R62F counted along it
# Chain of HOXB4 (Homo sapiens, UniProt P17483 148-234, V174I) (P17483 148-234 V174I): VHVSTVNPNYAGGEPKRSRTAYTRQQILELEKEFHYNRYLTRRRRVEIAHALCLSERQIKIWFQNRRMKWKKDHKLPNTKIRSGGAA
# Chain of HOXA2 (Homo sapiens, UniProt O43364 129-215) (O43364 129-215): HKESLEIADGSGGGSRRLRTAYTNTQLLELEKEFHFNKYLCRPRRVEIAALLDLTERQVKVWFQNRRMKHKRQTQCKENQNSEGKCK
# Chain of HOXA2 (Homo sapiens, UniProt O43364 129-215, R185K) (O43364 129-215 R185K): as the sequence (O43364 129-215) above, with R57K counted along it
# Chain of HOXA4 (Homo sapiens, UniProt Q00056 201-287) (Q00056 201-287): as the sequence (Q00056 201-287 W262R) above, with R62W counted along it
# Chain of VAX1 (Homo sapiens, UniProt Q5SQQ9 86-172, T142I) (Q5SQQ9 86-172 T142I): as the sequence (Q5SQQ9 86-172) above, with T57I counted along it
# Chain of HOXB4 (Homo sapiens, UniProt P17483 148-234) (P17483 148-234): as the sequence (P17483 148-234 V174I) above, with I27V counted along it
# Chain of HOXA2 (Homo sapiens, UniProt O43364 129-215, Y150S) (O43364 129-215 Y150S): as the sequence (O43364 129-215) above, with Y22S counted along it
# Chain of HOXA2 (Homo sapiens, UniProt O43364 129-215, R185T) (O43364 129-215 R185T): as the sequence (O43364 129-215) above, with R57T counted along it
# Chain of VAX1 (Homo sapiens, UniProt Q5SQQ9 86-172, K157R) (Q5SQQ9 86-172 K157R): as the sequence (Q5SQQ9 86-172) above, with K72R counted along it
# Chain of HOXA4 (Homo sapiens, UniProt Q00056 201-287, R217L) (Q00056 201-287 R217L): as the sequence (Q00056 201-287 W262R) above, with R17L, R62W counted along it
# Chain of HOXC10 (Homo sapiens, UniProt Q9NYD6 254-340, K271E) (Q9NYD6 254-340 K271E): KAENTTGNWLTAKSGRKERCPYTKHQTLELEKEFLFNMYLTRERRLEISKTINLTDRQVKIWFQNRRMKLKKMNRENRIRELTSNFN
# Chain of HOXD13 (Homo sapiens, UniProt P35453 263-343) (P35453 263-343): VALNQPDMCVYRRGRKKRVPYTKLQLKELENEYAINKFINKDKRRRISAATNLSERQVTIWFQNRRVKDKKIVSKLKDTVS
# Chain of HOXB9 (Homo sapiens, UniProt P17482 171-250) (P17482 171-250): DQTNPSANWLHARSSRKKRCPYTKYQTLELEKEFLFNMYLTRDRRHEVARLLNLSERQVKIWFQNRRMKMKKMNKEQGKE
# Chain of HOXC9 (Homo sapiens, UniProt P31274 178-260, R222W) (P31274 178-260 R222W): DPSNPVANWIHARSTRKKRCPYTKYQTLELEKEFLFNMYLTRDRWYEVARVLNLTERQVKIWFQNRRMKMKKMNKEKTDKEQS
# Chain of HOXA7 (Homo sapiens, UniProt P31268 116-202, W177C) (P31268 116-202 W177C): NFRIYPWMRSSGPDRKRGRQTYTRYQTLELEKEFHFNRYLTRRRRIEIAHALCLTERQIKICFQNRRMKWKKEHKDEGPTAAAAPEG
# Chain of HOXD13 (Homo sapiens, UniProt P35453 263-343, T313A) (P35453 263-343 T313A): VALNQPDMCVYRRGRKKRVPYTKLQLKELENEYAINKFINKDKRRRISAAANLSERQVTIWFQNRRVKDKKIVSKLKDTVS
# Chain of HOXC9 (Homo sapiens, UniProt P31274 178-260, R193K) (P31274 178-260 R193K): as the sequence (P31274 178-260 R222W) above, with R16K, W45R counted along it
# Chain of HOXC9 (Homo sapiens, UniProt P31274 178-260) (P31274 178-260): as the sequence (P31274 178-260 R222W) above, with W45R counted along it
# Chain of HOXB9 (Homo sapiens, UniProt P17482 171-250, R186Q) (P17482 171-250 R186Q): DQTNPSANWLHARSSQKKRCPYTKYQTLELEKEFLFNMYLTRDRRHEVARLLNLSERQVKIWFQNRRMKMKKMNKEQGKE
# Chain of HOXA7 (Homo sapiens, UniProt P31268 116-202) (P31268 116-202): as the sequence (P31268 116-202 W177C) above, with C62W counted along it
# Chain of HOXC10 (Homo sapiens, UniProt Q9NYD6 254-340) (Q9NYD6 254-340): as the sequence (Q9NYD6 254-340 K271E) above, with E18K counted along it
# Chain of HOXD13 (Homo sapiens, UniProt P35453 263-343, T313R) (P35453 263-343 T313R): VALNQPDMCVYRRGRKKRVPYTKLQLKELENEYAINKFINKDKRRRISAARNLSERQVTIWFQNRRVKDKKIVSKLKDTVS
# Chain of HOXB9 (Homo sapiens, UniProt P17482 171-250, T197M) (P17482 171-250 T197M): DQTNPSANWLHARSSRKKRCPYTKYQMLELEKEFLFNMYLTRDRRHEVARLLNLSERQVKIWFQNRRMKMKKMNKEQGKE
# Chain of HOXB6 (Homo sapiens, UniProt P17509 132-218, K202E) (P17509 132-218 K202E): as the sequence (P17509 132-218) above, with K71E counted along it
# Chain of HOXC9 (Homo sapiens, UniProt P31274 178-260, K195R) (P31274 178-260 K195R): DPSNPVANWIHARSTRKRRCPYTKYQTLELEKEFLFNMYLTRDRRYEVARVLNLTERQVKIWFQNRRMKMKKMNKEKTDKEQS
sequence,measurement,setting,value
ATCATTAG,binding signal,HOXB4 [1],"13.5 upbm affinity estimate (log intensity, higher = more binding, comparable within an allelic series)"
same,binding signal,VENTX [2],"11.7 upbm affinity estimate (log intensity, higher = more binding, comparable within an allelic series)"
same,binding signal,HOXA4 [3],"10.6 upbm affinity estimate (log intensity, higher = more binding, comparable within an allelic series)"
same,binding signal,VENTX [4],"12.5 upbm affinity estimate (log intensity, higher = more binding, comparable within an allelic series)"
same,binding signal,VENTX [5],"11.8 upbm affinity estimate (log intensity, higher = more binding, comparable within an allelic series)"
same,binding signal,HOXA2 [6],"12.9 upbm affinity estimate (log intensity, higher = more binding, comparable within an allelic series)"
same,binding signal,HOXA4 [7],"12.3 upbm affinity estimate (log intensity, higher = more binding, comparable within an allelic series)"
same,binding signal,HOXB4 [8],"14.2 upbm affinity estimate (log intensity, higher = more binding, comparable within an allelic series)"
same,binding signal,HOXA2 [9],"13.6 upbm affinity estimate (log intensity, higher = more binding, comparable within an allelic series)"
same,binding signal,HOXA4 [10],"14.1 upbm affinity estimate (log intensity, higher = more binding, comparable within an allelic series)"
same,binding signal,VAX1 [11],"13.2 upbm affinity estimate (log intensity, higher = more binding, comparable within an allelic series)"
same,binding signal,VAX1 [12],"13.1 upbm affinity estimate (log intensity, higher = more binding, comparable within an allelic series)"
same,binding signal,HOXA2 [13],"10.9 upbm affinity estimate (log intensity, higher = more binding, comparable within an allelic series)"
same,binding signal,HOXA4 [14],"12 upbm affinity estimate (log intensity, higher = more binding, comparable within an allelic series)"
same,binding signal,HOXA2 [15],"12.7 upbm affinity estimate (log intensity, higher = more binding, comparable within an allelic series)"
same,binding signal,VAX1 [16],"13.1 upbm affinity estimate (log intensity, higher = more binding, comparable within an allelic series)"
TCATTAAA,binding signal,HOXB4 [1],"13.1 upbm affinity estimate (log intensity, higher = more binding, comparable within an allelic series)"
same,binding signal,HOXB9 [17],"10.2 upbm affinity estimate (log intensity, higher = more binding, comparable within an allelic series)"
same,binding signal,HOXA4 [3],"10.8 upbm affinity estimate (log intensity, higher = more binding, comparable within an allelic series)"
same,binding signal,HOXC9 [18],"13 upbm affinity estimate (log intensity, higher = more binding, comparable within an allelic series)"
same,binding signal,HOXA7 [19],"11.6 upbm affinity estimate (log intensity, higher = more binding, comparable within an allelic series)"
same,binding signal,HOXC10 [20],"12.6 upbm affinity estimate (log intensity, higher = more binding, comparable within an allelic series)"
same,binding signal,HOXB6 [21],"10.1 upbm affinity estimate (log intensity, higher = more binding, comparable within an allelic series)"
same,binding signal,HOXA2 [6],"12.5 upbm affinity estimate (log intensity, higher = more binding, comparable within an allelic series)"
same,binding signal,HOXA4 [7],"12.5 upbm affinity estimate (log intensity, higher = more binding, comparable within an allelic series)"
same,binding signal,HOXB9 [22],"12.2 upbm affinity estimate (log intensity, higher = more binding, comparable within an allelic series)"
same,binding signal,HOXB4 [8],"13.8 upbm affinity estimate (log intensity, higher = more binding, comparable within an allelic series)"
same,binding signal,HOXC9 [23],"12.9 upbm affinity estimate (log intensity, higher = more binding, comparable within an allelic series)"
same,binding signal,HOXD13 [24],"10.8 upbm affinity estimate (log intensity, higher = more binding, comparable within an allelic series)"
same,binding signal,HOXC9 [25],"12.9 upbm affinity estimate (log intensity, higher = more binding, comparable within an allelic series)"
same,binding signal,HOXA2 [9],"13.1 upbm affinity estimate (log intensity, higher = more binding, comparable within an allelic series)"
same,binding signal,HOXD13 [26],"11.9 upbm affinity estimate (log intensity, higher = more binding, comparable within an allelic series)"
same,binding signal,HOXA4 [10],"13.9 upbm affinity estimate (log intensity, higher = more binding, comparable within an allelic series)"
same,binding signal,HOXC10 [27],"12.4 upbm affinity estimate (log intensity, higher = more binding, comparable within an allelic series)"
same,binding signal,VAX1 [11],"13 upbm affinity estimate (log intensity, higher = more binding, comparable within an allelic series)"
same,binding signal,HOXD13 [28],"11.7 upbm affinity estimate (log intensity, higher = more binding, comparable within an allelic series)"
same,binding signal,HOXB9 [29],"12 upbm affinity estimate (log intensity, higher = more binding, comparable within an allelic series)"
same,binding signal,HOXC9 [30],"11.2 upbm affinity estimate (log intensity, higher = more binding, comparable within an allelic series)"
same,binding signal,VAX1 [12],"13 upbm affinity estimate (log intensity, higher = more binding, comparable within an allelic series)"
same,binding signal,HOXA2 [13],"10.9 upbm affinity estimate (log intensity, higher = more binding, comparable within an allelic series)"
same,binding signal,HOXA7 [31],"9 upbm affinity estimate (log intensity, higher = more binding, comparable within an allelic series)"
same,binding signal,HOXA4 [14],"11.9 upbm affinity estimate (log intensity, higher = more binding, comparable within an allelic series)"
same,binding signal,HOXA2 [15],"12.3 upbm affinity estimate (log intensity, higher = more binding, comparable within an allelic series)"
same,binding signal,VAX1 [16],"12.9 upbm affinity estimate (log intensity, higher = more binding, comparable within an allelic series)"
same,binding signal,HOXB6 [32],"11.9 upbm affinity estimate (log intensity, higher = more binding, comparable within an allelic series)"
